# High-throughput results from PubChem.
# These entries were drawn from the full list.
# aSyn 5UTR act – Activators via SNCA 5'UTR binding, MLPCN; alpha-synuclein 5'UTR reporter, activators screen; activity score, % (tested at 7.5 µM), hits read low; 7.1% of 300,000 active; AID 1814; in the data active = activity score below about -60%
# Hits are given with their value; . = inactive.
SMILES,aSyn 5UTR act
CC(=O)Nc1ccc(Nc2ncnc3c2cnn3-c2cccc(C)c2)cc1,-159
Cn1cc(Br)c(C(=O)N/N=C/c2cc3c(cc2Cl)OCO3)n1,-140
COc1ccc(-c2cc(C(=O)NC(C)C)no2)cc1,-71
O=C(Nc1sc2c(c1C(=O)NCc1ccco1)CCCC2)c1ccc2c(c1)OCO2,-187
C/C(=N\NC(=O)COc1ccccc1[N+](=O)[O-])c1cccs1,-146.2
CC(CC(=O)Nc1ccc2c(c1)OCCO2)c1ccccc1 (stereo not drawn),-161
CC(=O)Nc1ccc(/C=N/Nc2nncc3ccccc23)cc1,-126.2
OC1(c2ccc(Cl)cc2)CCN(Cc2cn[nH]c2-c2ccccc2)CC1,.
Cc1cc(C(=O)N/N=C/c2ccc(C)o2)c2ccccc2n1,.
CCOC(=O)Nc1ccc2nc(N3CCCCCC3)sc2c1,-313
Cc1ccc(OCC(=O)Nc2ccc(F)cc2)cc1C,-74
O=C(NC1CCCCC1)C(=S)NC1CCCCC1,-106
O=C(NC(=O)N1CCN(c2ccccc2)CC1)c1ccc(Cl)cc1,-66
COc1ccc(Nc2oc(-c3ccccc3F)nc2C#N)cc1,-103
NC(=O)c1ccc(NC(=O)c2ccc3c(c2)OCO3)cc1,-139
FC(F)(F)c1cccc(-c2ccc(-c3csnn3)o2)c1,-85
COC(=O)CC(=O)CSc1nc2c(cc1C#N)CCCCC2,-62
O=[N+]([O-])c1cccc(/C=N/Nc2ccccn2)c1,-230
Cc1ccc(OCC(=O)Nc2ccon2)c([N+](=O)[O-])c1,-91
O=C(COC(=O)CCN1C(=O)/C(=C\C=C\c2ccccc2)SC1=S)Nc1cc(F)ccc1F,.
Cn1nccc1C(=O)Nc1ccc2c(c1)OCO2,-115
COC(=O)c1c(NC(=O)c2ccc([N+](=O)[O-])o2)sc2c1CCN(C(C)C)C2,.
COc1cc(/C=N/NC(=O)CN2CCOCC2)ccc1OCc1ccccc1,-97
O=C(/C=C/c1ccco1)NC(=S)Nc1nc(-c2ccc3ccccc3c2)cs1,-94.0
Cc1nnc2ccc(-c3ccc(NC(=O)c4ccco4)cc3)nn12,-254
SMILES,aSyn 5UTR act
O=C(NC1CCCCC1)C(c1cccnc1)N(C(=O)CCl)c1ccc(F)cc1 (stereo not drawn),-94
Oc1ccc(N=Nc2ccc3c(c2)OCCO3)c2cccnc12,.
O=C(Nc1ccc(Cl)c(Cl)c1)c1ccc(Cl)c(Cl)c1,-102
Cc1ccc(-c2cn3cccc(C)c3n2)cc1,-75
COCc1nc2oc3ccccc3c(=O)c2cc1C(=O)OC,-89
COc1ccc(C(=O)NNC2=Nc3cccc4cccc2c34)cc1,.
Cn1c(=O)c(C(=O)NCc2ccccc2Cl)c(O)c2ccccc21,-78
COC(=O)c1c(-c2ccc(F)cc2)csc1NC(=O)c1ccco1,-128.7
O=C(CSc1nnc(-c2ccccc2)o1)N1CCCC1,-102
COC(=O)c1ccc(NC(=O)C(=O)c2cccn2C)cc1,-109
O=C(Cc1sc(Nc2ccccc2)nc1-c1ccccc1)NCc1ccccn1,-182.4
O=C(NC1CC1)c1cc2c(s1)-c1ccccc1OC2,-82
CC(=O)N1N=C(c2ccc(C)o2)CC1c1ccc(Br)cc1 (stereo not drawn),-198.9
COCCNC(=O)c1ccc2c3n(nc2c1)-c1ccc(C)cc1CO3,-151
Cc1ccc(-c2csc(NC(=O)c3ccccc3F)c2C(=O)O)cc1,-102
O=C(Nc1nc2ccc(Cl)cc2s1)c1ccc(Br)o1,-237
O=C(Nc1ccc(/C=C/c2nc3ccccc3o2)cc1)c1c(F)cccc1F,-171.5
C=CCN=c1scc(-c2ccccc2)n1/N=C/c1ccccn1,-68
CC(NC(=O)c1ccc([N+](=O)[O-])o1)C12CC3CC(CC(C3)C1)C2 (stereo not drawn),-168
COc1ccc(N=C2C(=Nc3ccc(OC)cc3)N(c3ccc(N(C)C)cc3)C(=S)N2c2ccc(OC)cc2)cc1,.
Cn1cccc1C(=O)OCc1csc(-c2ccccc2)n1,-112
Cc1ccc(C(=O)Nc2cccc(-c3ccc(N4CCOCC4)nn3)c2)cc1,-70
Cc1ccc(-c2nnc(SCC#CCOC(=O)c3cccs3)o2)cc1,-71
COc1ccc(CN2CCN(c3nc4ccccc4s3)CC2)cc1,-69
CCCCCCOC(=O)c1ccc(N)cc1,-114
SMILES,aSyn 5UTR act
CCc1ccc(Oc2coc3cc(OCC(=O)Nc4cc(C)ccc4C)ccc3c2=O)cc1,.
CC(=O)C1=C(C)OC(N)=C(C#N)C1c1cc2cc(C)c(C)cc2nc1Cl (stereo not drawn),-68
Cc1nn(-c2nnc(NCc3ccccc3)nn2)c(C)c1Br,-85.1
COc1cccc(OCc2cc(C(=O)N(C)Cc3nccn3C)no2)c1,-142.4
CN(C)S(=O)(=O)c1cccc(C(=O)Nc2cc(Cl)ccc2O)c1,-86.6
O=C(CSc1ccccc1)NC1CCCCCC1,-82
O=C(/C=C\c1ccccc1OC(=O)c1ccccc1F)c1cc2ccccc2o1,-132
Cc1ccc(C2Cc3cc(O)c(O)cc3CN2)cc1 (stereo not drawn),.
CCOc1ccc(NC(=O)/C=C/c2ccccc2)c([N+](=O)[O-])c1,-147
Cc1ccc(N/C=C/C(=O)c2cccs2)cc1C,-180
Cc1cccc(NC(=O)c2ccc(NCC3CCCO3)c([N+](=O)[O-])c2)n1 (stereo not drawn),-121
O=c1c2cnn(-c3ccccc3)c2nc(-c2cccs2)n1-c1cccc(Cl)c1,-63.1
O=C(Nc1nc2c(F)cccc2s1)c1ccc([N+](=O)[O-])o1,-95
O=C(Nc1cccc(Cl)c1)c1cnc[nH]1,-87
CC1=NN(c2ccccc2)C(=O)/C1=C\c1cn(CCC#N)nc1-c1ccc(Cl)cc1,-85.4
Cc1cc(NC(=O)c2ccccc2)ncc1NC(=O)c1ccco1,-115
NC(=O)c1cc(-c2csc(-c3cccnc3)n2)ccc1O,-102
CC1CCN(c2ccc3c(c2)S(=O)(=O)c2ccccc2C3=O)CC1,-140
CSc1cccc(NC(=O)/C=C/c2ccco2)c1,-178
CCOC(=O)C(=O)N(Nc1ccc(C)cc1)c1ccc(C)cc1,-178
Cc1ccc(-c2cc(C(=O)NCc3ccco3)c3ccccc3n2)s1,-65
CC(=O)Oc1ccc(Oc2ccc(-c3noc(C)n3)cc2)cc1,-77
COc1ccc(C2(C)NC(=O)N(CC(=O)Nc3ccc(-c4nc5ccc(C)cc5s4)cc3)C2=O)cc1 (stereo not drawn),-191.4
O=C(Nc1ccc2c(c1)oc1ccccc12)C1CC1,-138.3
CC(C)c1nc2oc3ccccc3c(=O)c2c(=O)n1-c1ccccc1,-324.5
SMILES,aSyn 5UTR act
Cc1cccc(C(=O)Nc2nc3ccc(S(C)(=O)=O)cc3s2)c1,-281.4
CCOc1ccc(-c2nnc(-c3ccncc3)o2)cc1,-63
CCOC(=S)SCC(=O)Nc1nc(-c2ccc(Br)cc2)cs1,.
COc1ccc(NC(=O)c2cc3ccccc3o2)cn1,-215.8
Fc1cc(Br)ccc1NC(=S)Nc1ccccc1,-115.0
COc1ccc(-c2nn(-c3ccccc3)cc2C(=O)NC(=S)NNC(=O)c2ccncc2)cc1,.
N/C(=N\OC(=O)c1ccccc1[N+](=O)[O-])c1ccccn1,-103.8
Cc1noc(C)c1-c1nnc(-c2ccc(C(F)(F)F)cc2)o1,-65.6
Cc1cc(/C=C2/C(=O)NN(c3ccccc3)C2=O)c(C)n1-c1ccc(O)cc1,-138.2
COc1cccc(-c2nnc(N(C)C(=O)C3CCOC3)s2)c1 (stereo not drawn),-71
Cc1ccc(S(=O)(=O)N2CCCC2CNC(=O)C(=O)Nc2ccc(F)cc2)cc1 (stereo not drawn),-74
CN(C)c1ccc(C(=O)c2ccc(O)cc2O)cc1,-114
Cc1c(CCC(=O)O)c(=O)oc2cc3oc4c(c3cc12)CCCC4,.
COc1cc(NC(=O)n2ncc3cc(Cl)ccc32)cc(OC)c1,-186
CN(c1ccccc1)c1nc2ccsc2c(=O)s1,-123.6
CN(C)/C=N/c1ncc(C(=O)c2ccc3ccccc3c2)s1,-81
Cc1nc(-c2ccc([N+](=O)[O-])cc2)nc2[nH]ccc(=O)c12,-202
Cc1ccc(S(=O)(=O)N/N=c2\sc3ccccc3n2C)cc1,-115
